Source: PubChem BioAssay
CF NFkB block: blocks PAF-induced NF-kB reporter in cystic fibrosis cells; KKLEB NF-kB-GFP reporter, GFP fluorescence overnight; inhibition, % at 5 µM; hit rate 0.86% among 360,000; AID 588850;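 active = at least 50% inhibition at 5 µM, scaled per plate between neutral and stimulator controls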;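 also: PAF is a Pseudomonas aeruginosa culture filtrate used as stimulus; plate controls were PAF-stimulated DMSO wells for no effect and unstimulated DMSO wells for full effect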
ABHD5-PLIN5 inh: ABHD5-PLIN5 protein interaction inhibition; Q00G26+Q8WTS1; Split G. princeps luciferase complementation, luminescence, 4 h; inhibition, % at 4 µM; hit rate 0.78% among 360,000;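 active = inhibition above the mean inhibition across every tested compound plus 3 SD, cut at about 22% in these data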;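 also: 0% = DMSO only wells and the 100% control is not disclosed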
Target sequence (Q00G26 whole entry, looked up): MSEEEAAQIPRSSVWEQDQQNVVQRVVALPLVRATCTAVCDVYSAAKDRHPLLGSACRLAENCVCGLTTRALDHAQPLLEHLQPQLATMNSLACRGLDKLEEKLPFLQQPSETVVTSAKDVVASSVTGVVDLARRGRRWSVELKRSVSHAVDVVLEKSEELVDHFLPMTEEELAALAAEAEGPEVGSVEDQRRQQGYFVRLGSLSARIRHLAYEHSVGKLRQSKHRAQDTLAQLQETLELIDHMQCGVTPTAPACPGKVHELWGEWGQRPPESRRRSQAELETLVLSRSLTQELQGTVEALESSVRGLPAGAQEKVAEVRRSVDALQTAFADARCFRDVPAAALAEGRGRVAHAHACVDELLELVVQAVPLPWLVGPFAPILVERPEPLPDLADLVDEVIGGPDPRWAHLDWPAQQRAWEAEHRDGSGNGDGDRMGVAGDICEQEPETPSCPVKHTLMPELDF
Target sequence (Q8WTS1 whole entry, looked up): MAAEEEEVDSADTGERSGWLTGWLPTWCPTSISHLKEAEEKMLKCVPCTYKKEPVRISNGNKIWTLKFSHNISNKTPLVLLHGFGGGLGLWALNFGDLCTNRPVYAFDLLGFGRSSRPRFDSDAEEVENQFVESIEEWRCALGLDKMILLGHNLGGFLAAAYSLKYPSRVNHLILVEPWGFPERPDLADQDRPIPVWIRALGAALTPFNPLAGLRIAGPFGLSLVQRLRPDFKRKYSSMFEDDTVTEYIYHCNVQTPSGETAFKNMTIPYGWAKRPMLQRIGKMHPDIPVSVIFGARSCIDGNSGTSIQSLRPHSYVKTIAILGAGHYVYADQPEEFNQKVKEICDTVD
HIF-2a block: blocks HIF-2a reporter activity; 786-0 RCC cells HIF-2a reporter, luciferase luminescence, overnight; inhibition, % at 18.8 µM; hit rate 0.72% among 360,000; AID 624352;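 active = inhibition of the luminescence signal of 40% or more relative to plate controls, in a single-dose primary screen at 18.75 µM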
KKLEB cytotox: reduces viability of KKLEB cystic fibrosis airway cells | KKLEB CF airway cells viability, ATPlite luminescence, overnight; hits give low values; cells stimulated with P. aeruginosa culture filtrate | activity change (cytotoxicity), % at 5 µM | hit rate 0.36% among 360,000 | AID 602141;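 active = corrected activity change at or below -50% at 5 µM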
TRPM1 prom inh: reduces MITF-dependent TRPM1 promoter luciferase signal | SK-MEL-5 TRPM1 promoter luciferase, 24 h | inhibition, % at 12.5 µM | hit rate 0.83% among 330,000;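 active = mean inhibition across replicates of 60% or more, whatever share of single replicates reaches that level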
Peg3 prom inh-1: Peg3 promoter activity inhibition. inhibition, % at 20 µM. hit rate 1.7% among 360,000. HeLa PEG-Prom luciferase reporter, luminescence, overnight;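 active = inhibition of at least 50% at 20 µM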
Peg3 prom inh-2: confirmation of Peg3 promoter inhibitors; inhibition, % at 20 µM; HeLa PEG-Prom luciferase reporter, luminescence, overnight; hit rate 84% among 1,300; shares compounds with Peg3 prom inh-1;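 active = at 20 µM dose, 40% or more inhibition averaged across four replicates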
Starred values were filed as active, the others as inactive. Only some compounds are listed: those with a hit (about 3% of all), similar ones and a draw of the others.

`Cc1ccccc1CN1C(=O)CN(S(C)(=O)=O)CC1(C)C(=O)NC(C)C` (stereo unspecified) gave ABHD5-PLIN5 inh 5 and HIF-2a block 4.
Screening CC(C)n1cnc2c(Nc3cccc(F)c3)nc(NCCO)nc21 returned CF NFkB block 11, ABHD5-PLIN5 inh 5, HIF-2a block -74, KKLEB cytotox -28, TRPM1 prom inh -2 and Peg3 prom inh-1 -44.
Screening CCN1C(=O)CC(NC2CCN(C(=O)c3ccc(F)cc3)CC2)C1=O (stereo unspecified) returned CF NFkB block 9, ABHD5-PLIN5 inh -3, HIF-2a block 4, KKLEB cytotox 0, TRPM1 prom inh 6 and Peg3 prom inh-1 3.
Cc1cc(C)c2c(N)c3ccccc3nc2n1 was read as CF NFkB block -146, ABHD5-PLIN5 inh -5, HIF-2a block 15, KKLEB cytotox 9, TRPM1 prom inh 66*, Peg3 prom inh-1 87* and Peg3 prom inh-2 91*.
Screening Cc1ccc(S(N)(=O)=O)cc1 returned CF NFkB block -1, ABHD5-PLIN5 inh 2, HIF-2a block 14, KKLEB cytotox -13, TRPM1 prom inh 2 and Peg3 prom inh-1 -9.
COc1ccccc1NC(=S)NC1CCCCCCCCCCC1 was read as CF NFkB block 16, ABHD5-PLIN5 inh -3, HIF-2a block 22, KKLEB cytotox -17, TRPM1 prom inh 4, Peg3 prom inh-1 55* and Peg3 prom inh-2 91*.
For O=[N+]([O-])c1ccc(CSc2ccc(S(=O)(=O)N3CCCC3)cn2)cc1 the results were CF NFkB block 6, ABHD5-PLIN5 inh -6, HIF-2a block -3, KKLEB cytotox 2 and Peg3 prom inh-1 16.
Screening COc1ccc(NS(=O)(=O)c2cccc(C(=O)N3CCN(C/C=C/c4ccccc4)CC3)c2)cc1 returned CF NFkB block -14, ABHD5-PLIN5 inh -2, HIF-2a block 6, KKLEB cytotox -11 and Peg3 prom inh-1 -1.
COC(=O)c1ccc(Nc2cc(C)nc3ccc(C)cc23)cc1 was read as CF NFkB block -9, ABHD5-PLIN5 inh 4, HIF-2a block 19, KKLEB cytotox -7, TRPM1 prom inh 76*, Peg3 prom inh-1 56* and Peg3 prom inh-2 89*.
Cc1ccc(-c2cc3c(nn2)-c2ccccc2C3=O)cc1 was read as CF NFkB block -3, ABHD5-PLIN5 inh -3, HIF-2a block 27, KKLEB cytotox -75*, TRPM1 prom inh 78*, Peg3 prom inh-1 76* and Peg3 prom inh-2 67*.
CCN(CC(=O)Nc1c(F)cccc1F)C(=O)Cc1ccc(S(=O)(=O)N2CCOCC2)s1 was read as CF NFkB block 6, ABHD5-PLIN5 inh -7, HIF-2a block -6, KKLEB cytotox -8, TRPM1 prom inh 2 and Peg3 prom inh-1 7.
For NC(=O)SCC(=O)Nc1ccc(Cl)c(Cl)c1 the results were CF NFkB block -17, ABHD5-PLIN5 inh -18, HIF-2a block 13, KKLEB cytotox 16, TRPM1 prom inh 3, Peg3 prom inh-1 66* and Peg3 prom inh-2 -9.
`Cc1cccc(NC(=O)CSCC(=O)Nc2cccc3ncccc23)c1` gave CF NFkB block 26, ABHD5-PLIN5 inh 6, HIF-2a block 22, KKLEB cytotox -6, TRPM1 prom inh 4 and Peg3 prom inh-1 7.
For O=C(NC(=S)NNC(=O)c1cccs1)c1ccccc1 the results were CF NFkB block 1, ABHD5-PLIN5 inh -4, HIF-2a block -51, KKLEB cytotox 3, TRPM1 prom inh 32 and Peg3 prom inh-1 -20.
Cc1cccc(-n2cc(-c3ccccc3)c3c(N4CCOCC4)ncnc32)c1 was read as CF NFkB block 94*, ABHD5-PLIN5 inh 3, HIF-2a block 27, KKLEB cytotox -92*, TRPM1 prom inh 8, Peg3 prom inh-1 69* and Peg3 prom inh-2 82*.
For Cc1cc(NC(c2ccc(Cl)cc2)c2ccc3cccnc3c2O)no1 (stereo unspecified) the results were CF NFkB block -12, ABHD5-PLIN5 inh 6, HIF-2a block 14, KKLEB cytotox 0, TRPM1 prom inh 78*, Peg3 prom inh-1 53* and Peg3 prom inh-2 63*.
